HCMV inh: blocks human cytomegalovirus replication | activity change, negative = inhibition, % at 57.5 µM | hit rate 4.5% among 410,000 | HFF cells, HCMV-luciferase reporter, 72 h; active compounds read low; in the data active means activity change below about -60%; inconclusive means no clear call, values can overlap the other calls; inactive means above about -39%
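Human foreskin fibroblasts infected with luciferase-reporter HCMV at MOI 1 PFU/cell, compounds at two doses. Luciferase measured 72 h post infection; normalized to buffer-only basal and Salinomycin (10uM) controls.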
Marburg entry inh: Marburg virus entry inhibition; hit rate 1.8% among 300,000; Marburg virus pseudotyped entry inhibition, cell reporter; Potency, µM (doses to about 37.8 µM), inactives show at the top dose activity change, negative = inhibition, usual class: inhibitors; calls by dose curve; tested in HEK293 cells; further: potency means the concentration at half of the fitted maximal effect
FMDV inh: blocks foot and mouth disease virus; AID 1159524; Potency, µM (series often up to 57.9 µM), without a hit: top-dose activity change, negative = inhibition, most hits filed as inhibitors; FMDV antiviral cell-based qHTS; hit rate 1.2% among 410,000; calls by dose curve; tested in HEK293T cells; further: read-out not given here; potency means the concentration at half of the fitted maximal effect; nearly all actives have a fitted effect of over 45% in size
LASV entry inh: Lassa virus entry inhibition | Lassa virus pseudotype entry inhibition, cell reporter | Potency, µM (titrated, usually from 37.9 µM), inactives show at the highest dose activity change, negative = inhibition, most hits filed as inhibitors | hit rate 1.2% among 300,000 | AID 540256; calls by dose curve; tested in HEK293 cells; further: potency means the concentration at half of the fitted maximal effect; nearly all actives have a fitted effect of over 50% in size
HCV inhibitor: blocks hepatitis C virus. Huh7.5.1 HCVcc-Cre infection, luciferase reporter, 44 h. Potency, µM (titrated, usually from 41.8 µM), inactives show top-dose activity change, negative = inhibition, hits mostly inhibitors. hit rate 3.4% among 340,000. AID 651820; active means well fitted inhibition curve with a large enough effect; inconclusive means small, poorly fitted or top-dose-only effect, or another doubt; inactive means no such curve, though single readings can be large or run the other way; further: potency means the concentration at half of the fitted maximal effect
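1,000 cells/well; 4 h culture; + compound; + HCVcc-Cre (~0.5 moi); 44 h; luciferase substrate, RT 15 min; read 15 sec.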
The depositor's hits bear a star; ? = inconclusive; / = no result shown; + = active, no number; [ ] = remark or other dose. Compounds with a hit are over-represented: about 7.9% of the library has one in this group of screens. On the % scale 0 is the no-effect control and ±100 the full control effect.

SMILES	HCMV inh	Marburg entry inh	FMDV inh	LASV entry inh	HCV inhibitor
CCCCNC(=O)C(NC(=O)c1ccccc1)C(=O)c1ccccc1 (configuration not stated)	-6.2	/	0.9%	/	/
Cc1cc(C)cc(NC(=S)Nc2ccc(Cl)c(Cl)c2)c1	-68.4*	?	-16.4%	-4.0%[46.1 µM]	-16.6%
NC(=S)NN=C1CCCCCCCCCC1	-39.3	-2.0%	?	-15.9%	11.2µM*
CCCn1c(N)c(N(CCOC)C(=O)Cc2ccc(S(=O)(=O)N3CCOCC3)s2)c(=O)[nH]c1=O	-15.7	/	-7.7%	/	0.1%
CCN(CC)S(=O)(=O)c1nnc(NC(=O)COc2ccc(Cl)cc2)s1	0.1	/	-7.1%	24.2%[46.1 µM]	/
COc1ccc2nc(C)cc(SCC(=O)N/N=C/c3ccc(O)c(O)c3)c2c1	?	?	?	-5.8%[46.1 µM]	?
Cc1ccc(NC(=S)Nc2ccc(Cl)c(Cl)c2)c(OC(F)F)c1	-74.6*	?	?	2.3%	?
COc1ccc(OCC(=O)Nc2ccccc2C(=O)OCc2cc(=O)n3nc(C)sc3n2)cc1	-22.1	/	20µM*	18.0%[46.1 µM]	/
CC1CCCN(C(=O)COC(=O)c2cc([N+](=O)[O-])ccc2N2CCOCC2)C1 (configuration not stated)	-12.5	15.6%[46.1 µM]	-17.8%	13.3%	31.6µM*
CCOC(=O)c1oc2ccc(S(=O)(=O)Nc3ccc4c(c3)n(C)c(=O)n4C)cc2c1C	-64.9*	?	/	-26.6%	?
CCN(Cc1cc(OC)c(OC)c(OC)c1)S(=O)(=O)c1ccccc1Br	-6.4	/	/	?	/
CS(=O)(=O)Nc1ccccc1C(=O)Nc1cccc(Cl)c1	-67.4*	?	/	-0.8%	-4.3%
CCOc1ccc(NC(=O)CN(C)C(=O)CCc2ccccc2Cl)cc1OCC	-80.4*	-1.5%	?	12.9%	-20.0%
CCCCn1c(CN(Cc2ccccc2)Cc2ccccc2)nc2c1c(=O)n(C)c(=O)n2C	4.8	3.4%	?	?	10.9%
Cc1cc(NCCCN(C)C)n2c(nc3ccccc32)c1C#N	-25.9	-17.0%	-11.6%	-10.0%	?
C/C(=N\NC(=O)C(c1ccccc1)c1ccccc1)c1ccc(O)cc1	21.6	/	-23.2%	/	-15.4%
O=C(CN1CCN(c2ccc(O)cc2)CC1)Nc1ccc2c(c1)OCCCO2	?	/	?	/	6.31µM*
O=C(NC1CCCCC1)C1CC(=O)N(CCc2ccc(F)cc2)C1 (configuration not stated)	-6.5	1.0%[46.1 µM]	2.6%	?	0.5%
COc1ccccc1NC(=O)Cn1c(=O)n(CCc2ccccc2)c(=O)c2c3c(sc21)CN(C(C)=O)CC3	-91.6*	?	?	/	/
CCOc1ccccc1CNS(=O)(=O)c1cc(-c2onc(C)c2C)ccc1OC	+	/	53.9%	-15.4%[46.1 µM]	/
O=C1CCCCC1Nc1ccc2ccccc2c1 (configuration not stated)	-32.5	3.55µM*	25.7%	?	?
Fc1cccc(Cl)c1Cn1c(-c2cccs2)nc2ccccc21	-63.4*	-25.1%[46.1 µM]	0.0%	13.1%[46.1 µM]	/
CN(c1cccc(NC(=O)c2ccc(N(C)S(=O)(=O)c3ccccc3)cc2)c1)S(C)(=O)=O	-72.4*	16.4µM*	14.1µM*	?	8.91µM*
COc1ccc2c(=O)c(C(=O)NCCc3ccccc3)c[nH]c2c1	14.5	/	0.0%	/	-3.6%
O=C(c1cc(-c2ccco2)on1)N1CCN(C(c2ccccc2)c2ccccc2)CC1	-103.6*	?	?	-17.0%	2.51µM*
SMILES	HCMV inh	Marburg entry inh	FMDV inh	LASV entry inh	HCV inhibitor
Cc1cccc(C(=O)N2CCc3cc(CNC(=O)c4ccc(Br)o4)ccc32)c1	-66.6*	/	6.1%	?	/
CCC(C)[C@H](NC(=O)c1cc2cc(Cl)ccc2n1C)C(=O)N1CCC(C(=O)O)CC1 (some centres not stated)	-67.6*	0.2%[46.1 µM]	-5.9%	-0.3%[46.1 µM]	1.9%
Cc1nc2cc(NS(=O)(=O)c3c(C)c(C)cc(C)c3C)ccc2s1	-81.8*	-26.8%	-22.1%	-7.2%	2.82µM*
CCCN1CCN(S(=O)(=O)c2ccc(-c3cc(C)no3)s2)CC1	0.0	/	-19.0%	/	1.0%
Oc1[nH]c2c(Cl)cc(Cl)cc2c1N=NC(=S)NCC1CCCO1 (configuration not stated)	-68.1*	?	25.1µM*	?	?
COc1ccc(C)cc1-n1c(C)cc(C=O)c1C	?	-9.8%[46.1 µM]	-3.7%	-16.3%	?
COc1cc(/C=C(\C#N)c2nc3ccccc3[nH]2)c([N+](=O)[O-])cc1OCc1ccccc1	?	?	-24.3%	?	7.08µM*
O=C(c1ccc2oc(CCCc3ccccc3)nc2c1)N1CCCC(CCCO)C1 (configuration not stated)	-60.6*	/	-15.7%	/	-12.8%
c1ccc(Cc2noc(CN3CCN(CCOc4ccccc4)CC3)n2)cc1	-9.4	/	-18.5%	/	7.7%
COc1ccccc1C(=O)Nc1ccc(S(=O)(=O)NC2=NCCCCC2)cc1	-60.3*	-19.1%[46.1 µM]	7.0%	-24.5%[46.1 µM]	-25.2%
Cc1nc2sc(C(c3cccs3)N3CCN(c4ccccc4)CC3)c(O)n2n1 (configuration not stated)	-69.7*	/	-13.6%	/	21.5%
COc1ccc(Br)cc1Cn1nnc(C(=O)Nc2ccc(C)cc2C)c1N	-74.0*	?	-4.2%	6.6%[46.1 µM]	/
CCOC(=O)N1CCc2c(sc3c2c(=O)n(Cc2ccccc2)c(=O)n3Cc2c(F)cccc2Cl)C1	-68.1*	11.4%[46.1 µM]	-16.2%	1.1%[46.1 µM]	/
Cc1cc(C)c(C(=O)N(C)CC2CCCN(CCc3ccccc3F)C2)o1 (configuration not stated)	-30.6	?	-23.0%	1.0%	/
CSc1ccccc1NC(=O)CN1CCN(S(=O)(=O)c2ccccc2[N+](=O)[O-])CC1	-12.7	-58.4%	?	?	?
O=C(Cn1c(=O)n(CC(=O)NCc2ccccc2)c2ccccc21)NCc1ccccc1	-7.1	-27.3%	-1.0%	?	7.08µM*
C=C1C(=O)[C@@]23C[C@H]4[C@@H]5[C@@]6(C)CCC[C@@]57[C@@H]2[C@@H](O)[C@@H]1C[C@H]3[C@H]7N4C6	-77.0*	/	25.1µM*	/	-45.1%
C=C(C)C(O)C=Cc1ccccc1OC (configuration not stated)	/	6.1%[14.2 µM]	/	/	/
O=C(Nc1ccc2c(c1)CCCN2C(=O)c1cccs1)c1cccc(F)c1	?	?	3.4%	?	?
Cc1ccc(-n2c(SCC(=O)NCc3ccc(F)cc3)nc3c([nH]c4ccccc43)c2=O)cc1	?	/	-20.4%	-23.2%[46.1 µM]	/
C=CCNc1sc(C(=O)c2ccccc2)c(N)c1-c1nc2ccccc2s1	/	?	0.0%	?	-21.0%
CCC1CN(C(=O)N2CCC(C(=O)NCCc3ccccc3C)CC2)c2ccccc2O1 (configuration not stated)	36.4	/	?	?	/
Cc1ccc(/C=N/Nc2ncc(Cl)cc2Cl)s1	-63.7*	?	-17.5%	?	?
O=C(COc1ccc(S(=O)(=O)Nc2ccccc2)cc1)NCc1ccncc1	?	?	11.4%	2.59µM*	2.7%
Cc1cccc(-c2noc(CCCC(=O)NC3CCCCC3)n2)c1	-3.2	?	-25.4%	/	-30.2%
